# According to the supplement of paper PMC4166925:
# ± gives the standard deviation of the averaged measurements. Over roughly 33,000 sequences, “E-score (dimensionless, -0.5 to 0.5)” has its median near -0.046; the highest 2% begin near 0.36. The list comes from a sample in which the highest values are over-represented; it also holds similar and randomly drawn sequences.
# Test system: T1, SpTbr T-box DNA-binding domain (GST fusion)
# T1 sequence: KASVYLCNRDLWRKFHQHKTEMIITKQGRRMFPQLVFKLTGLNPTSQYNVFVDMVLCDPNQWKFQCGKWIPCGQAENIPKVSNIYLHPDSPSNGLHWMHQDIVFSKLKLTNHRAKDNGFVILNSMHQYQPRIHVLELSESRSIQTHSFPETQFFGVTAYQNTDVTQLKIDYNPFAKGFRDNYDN
# Test: PBM E-score of 8-mer (E-score (dimensionless, -0.5 to 0.5)); Tbr is Tbrain of the sea star Patiria miniata (Pm) or the sea urchin Strongylocentrotus purpuratus (Sp); higher = stronger binding preference
# Details: the construct has about 5 more residues each side
# Outline: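 Each ungapped 8-mer received an enrichment E-score from the Universal PBM Analysis Suite, averaged over duplicate arrays. The proteins were Tbr T-box DNA-binding domains, covering the whole T-box plus about five flanking residues, fused to GST and expressed in BL21 E. coli at 20 °C before glutathione affinity purification. Universal Agilent oligonucleotide arrays were made double-stranded by primer extension and incubated with 200 nM protein in PBS (pH 7.5). The arrays were then scanned and quantified, and every 8-mer was scored from probe intensities.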
row,Sequence,PBM E-score of 8-mer
1,AAGGGCCA,-0.259 ± 0.0051
2,GCGTGTCA,0.313 ± 0.024
3,ACGTGGGA,0.203 ± 0.026
4,AGGCCAAC,-0.0875 ± 0.028
5,TCTTCACA,0.395 ± 0.015
6,ACTGCGAT,0.117 ± 0.0014
7,ACATGGCA,-0.0601 ± 0.028
8,AATGGGAA,-0.188 ± 0.032
9,CAGACAAA,-0.0589 ± 0.033
10,ACGCCTCG,0.373 ± 0.019
11,ATGGGGGG,-0.172 ± 0.0088
12,AACTCACA,0.2436 ± 0.00066
13,GAATCTGC,-0.0922 ± 0.056
14,AGTTCGCA,0.3728 ± 0.00053
15,TAGTGAGA,0.209 ± 0.089
16,ACAAAGCC,-0.0854 ± 0.036
17,GAAGCCTA,-0.182 ± 0.037
18,TATTTGAA,-0.214 ± 0.013
19,CGCACTTA,0.329 ± 0.0023
20,AGTTGTGG,0.164 ± 0.06
21,CCTCCATC,-0.0262 ± 0.042
22,TGGGGTAA,-0.1604 ± 0.001
23,GTAGAAAA,-0.0889 ± 0.057
24,GGACACCC,0.185 ± 0.023
25,GAACACTA,0.013 ± 0.018

row,Sequence,PBM E-score of 8-mer
1,AGGGTGTC,0.401 ± 0.015
2,GTGCGTGA,0.316 ± 0.057
3,GATTTTCC,-0.00302 ± 0.027
4,ACTGTGAT,0.242 ± 0.0029
5,CCGTGTTA,0.158 ± 0.029
6,GCTGTCAC,0.326 ± 0.025
7,CAGAAACC,-0.106 ± 0.08
8,ACTGGGCT,-0.25 ± 0.058
9,CACCTAGA,0.294 ± 0.073
10,GGTGCCAC,0.368 ± 0.0043
11,CCACACGG,0.0912 ± 0.023
12,TCTTAACA,0.214 ± 0.041
13,AGACTGAT,-0.168 ± 0.062
14,ATGACGGA,-0.139 ± 0.0034
15,GCTGTTAA,0.162 ± 0.0053
16,CGCGCGAG,0.304 ± 0.036
17,CTCGTTAC,-0.116 ± 0.031
18,AGGTGGGC,-0.0803 ± 0.021
19,GTGTGTAA,0.27 ± 0.0036
20,AAAGCAAA,0.00628 ± 0.091
21,CTATGAGC,-0.1 ± 0.02
22,CCTCCTCA,0.0831 ± 0.027
23,AGGTGCTG,0.4215 ± 0.0039
24,AAGCGCGA,0.369 ± 0.007
25,AGCACTCA,0.079 ± 0.03

row,Sequence,PBM E-score of 8-mer
1,AGCACTTC,0.3006 ± 0.0019
2,GTGCTAAC,0.432 ± 0.012
3,ATAGATGA,-0.0521 ± 0.016
4,CTGGCACC,0.367 ± 0.018
5,GACACCCA,0.374 ± 0.032
6,AATTCGCG,0.279 ± 0.02
7,CTGTAAAC,0.132 ± 0.0059
8,CGTGTGAC,0.399 ± 0.012
9,GGTGTCTA,0.292 ± 0.0045
10,CAACTCTG,0.225 ± 0.013
11,CTCACCGA,0.0544 ± 0.017
12,CCAGCGGA,-0.0913 ± 0.043
13,CTCACCTC,0.444 ± 0.0047
14,CGCACATC,0.338 ± 0.022
15,ACTGTCAC,0.35403 ± 0.00029
16,CGAGGGCC,-0.127 ± 0.057
17,CCAGCCGG,-0.00031 ± 0.015
18,AGCTAGCT,0.0778 ± 0.066
19,CAGGTGAC,0.425 ± 0.013
20,GGATTGGA,-0.187 ± 0.026
21,AGAGGGAA,-0.179 ± 0.028
22,CACCTCGC,0.439 ± 0.012
23,CGTTGGGC,-0.255 ± 0.022
24,AAACTTCT,-0.146 ± 0.1
25,GTCTCTCA,0.0648 ± 0.045

row,Sequence,PBM E-score of 8-mer
1,GCGTGAAA,0.4597 ± 0.0039
2,TTGTTAAA,0.184 ± 0.12
3,AACACTAG,0.222 ± 0.049
4,ACTCACAG,0.313 ± 0.011
5,GATCGGAC,-0.287 ± 0.013
6,TATTCACA,0.423 ± 0.023
7,ACCTTAGA,0.0853 ± 0.026
8,AGATCCAT,-0.205 ± 0.039
9,CACACACC,0.454 ± 0.013
10,AGGGACTA,-0.1367 ± 0.00023
11,TATGTTAA,0.0661 ± 0.067
12,ATGTGACG,0.285 ± 0.026
13,GATGCGAA,0.202 ± 0.066
14,GACACCCC,0.405 ± 0.026
15,AGAGTGAC,0.145 ± 0.013
16,AGTCAAAA,-0.181 ± 0.0086
17,ATGGGAGC,-0.168 ± 0.01
18,ATGTGCCC,-0.0447 ± 0.038
19,ACCGTTCA,0.027 ± 0.023
20,CATCACAG,0.184 ± 0.0071
21,AGTTCCAT,0.00979 ± 0.0044
22,ATCAGGTG,0.386 ± 0.015
23,GCTCGCAA,0.224 ± 0.021
24,ATCTCAAC,0.00654 ± 0.026
25,AATCCCAC,0.151 ± 0.013

row,Sequence,PBM E-score of 8-mer
1,AAGTGCGG,0.273 ± 0.027
2,CAAGTTCG,0.0356 ± 0.0073
3,TACCTTGA,0.01 ± 0.065
4,CATGAAGC,-0.112 ± 0.013
5,AAGGCGCT,0.306 ± 0.035
6,CACCCCCG,0.234 ± 0.018
7,GTTGACAA,0.389 ± 0.016
8,ATGGTGTC,0.392 ± 0.005
9,TCACCTAA,0.301 ± 0.018
10,CCCACCTC,0.251 ± 0.043
11,ACGTGACA,0.3127 ± 0.0018
12,ATGTGTTA,0.444 ± 0.015
13,TCACACAA,0.435 ± 0.0069
14,TAGTGCAA,0.247 ± 0.024
15,ATCTCCGG,0.0811 ± 0.031
16,AGGTCTTA,-0.0667 ± 0.12
17,ACACTTGG,0.367 ± 0.022
18,ATCACATC,0.109 ± 0.02
19,AGGTGTCC,0.428 ± 0.0068
20,CCCGACAG,0.0718 ± 0.038
21,AGGGGGAT,-0.262 ± 0.033
22,CAGGTGAG,0.399 ± 0.0058
23,GGCACCTA,0.382 ± 0.015
24,ATGTGCGG,0.0899 ± 0.0075
25,AACACATA,0.345 ± 0.029

row,Sequence,PBM E-score of 8-mer
1,AGTCACAT,0.1318 ± 0.0012
2,GGCGTTAA,0.387 ± 0.0042
3,AGTGCGAC,0.341 ± 0.024
4,AACAATGC,-0.018 ± 0.0069
5,GTCAATAA,0.129 ± 0.034
6,CCTTTAAC,0.141 ± 0.02
7,ACACGTGC,0.3851 ± 0.0015
8,AAAGTAGA,-0.0436 ± 0.055
9,ATGTGCCA,0.374 ± 0.01
10,CACACAGG,0.244 ± 0.0081
11,CGAAAACG,0.0298 ± 0.05
12,CGGTGACA,0.326 ± 0.026
13,AGTGCTAT,0.243 ± 0.079
14,CTCACGCA,0.375 ± 0.022
15,GTGCCATA,0.222 ± 0.024
16,CAACACGA,0.185 ± 0.0087
17,CTAGTTTA,-0.132 ± 0.14
18,AGTCCTGG,-0.262 ± 0.021
19,CCACCTCG,0.228 ± 0.019
20,GTCGCGTA,0.0514 ± 0.011
21,AACCTAAG,-0.133 ± 0.0067
22,AATAGGTG,0.374 ± 0.03
23,AGAGCAAT,-0.132 ± 0.0051
24,GAAGGTGC,0.41 ± 0.019
25,CTCCGGCA,0.0686 ± 0.041

row,Sequence,PBM E-score of 8-mer
1,CCAACTCA,-0.0818 ± 0.049
2,CCCGACAC,0.367 ± 0.017
3,ACCACACG,0.26 ± 0.039
4,GCACATCC,0.137 ± 0.0032
5,CTGTCGCA,0.235 ± 0.054
6,AATAGGTA,-0.0758 ± 0.075
7,AGACACAT,0.229 ± 0.0028
8,GACACCAC,0.367 ± 0.039
9,GTGCGAGA,0.42 ± 0.0079
10,CGTGAACC,0.353 ± 0.018
11,AGTGTTTA,0.245 ± 0.062
12,AGGTGCAA,0.414 ± 0.005
13,ACACATCT,0.31 ± 0.029
14,GGTGACAA,0.459 ± 0.011
15,AGGTTTAA,-0.0723 ± 0.017
16,CTGAACAC,-0.0318 ± 0.035
17,GACCTCGC,0.0532 ± 0.0042
18,AAGTGTTC,0.226 ± 0.11
19,AACCTCGG,-0.108 ± 0.049
20,CCCCTTCG,-0.137 ± 0.046
21,GAAATGGA,-0.101 ± 0.0095
22,GGGCGAGA,0.222 ± 0.0041
